The values that follow come from PubChem BioAssay (NCI).

Each structure is given as a SMILES string. About 79,000 compounds went through this panel and 15% of them were active in at least one assay; those are over-represented in the sample as a whole. Active and inactive are the calls of the source. Cut-off read from the data, not from the text of the source: active = growth inhibition above about 70%; inactive = the rest.

This experiment in a line: NCI Yeast Anticancer Drug Screen. Data for the rad50 strain (AID 155).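 Note: 0% = growth of vehicle-only cultures of the same strain.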 As to conditions: S. cerevisiae rad50 strain growth inhibition; at 50.0 µM (retest, dose inferred, filed as 5.0); stronger effect = higher value. Summed up: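 DNA repair mutant yeast, compound exposure, growth read-out; inhibition is taken relative to vehicle.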
Consider `ClC(CN1CCCCC1)C(Cl)c1ccccc1` (stereo not given), for which the growth inhibition was 28% (inactive).
With `CCOC(=O)c1ccc(N=Cc2ccc(N(CCCl)CCCl)cc2C)cc1` the figure was 15% (inactive); with `CN=C(N)N/N=C(\C)c1ccc2sc3ccc(/C(C)=N/NC(N)=NC)cc3c2c1`, 55% (inactive).
Take `c1cc2n[pH]nc2cn1` (stereo not given): the growth inhibition is 5% (inactive).
With `O=[N+]([O-])c1ccc(Br)c([N+](=O)[O-])c1` the figure was 98% (active).
For the compound `O=C(CBr)NC1CCCCC1`, the growth inhibition was 93% (active).
The same measure for `CC(C)C12C=C3CCC4C(C)(C(=O)O)CCCC4(C)C3(CC1)OO2` (stereo not given): 90% (active).
With `IC(I)=C(I)I` the figure was 93% (active).
The same measure for `Clc1ccc2c(c1)C(c1ccccc1Cl)=NCC(SCCN1CCOCC1)=N2`: 94% (active); for `CCOP(=O)(OCC)/C(C#N)=C/c1ccc(Br)cc1`: 95% (active); for `Cc1ccc(C(=O)C2C(c3ccccc3)N2C2CCCCC2)cc1` (stereo not given): 95% (active).
`CN(C)c1ncnc2c1ncn2C1OC(CO)C2NP(=O)(N(CCCl)CCCl)OC21` (stereo not given): the growth inhibition is 80% (active).
With `Nc1nc(N)c(-c2ccc(Cl)c(Cl)c2)c(CCc2ccc(CNC(=O)c3cccc(S(=O)(=O)F)c3)cc2)n1` the figure was 96% (active).
The same measure for `C[CH2][Pb]([CH2]C)([CH2]C)[O]C(=O)COc1ccc(Cl)cc1Cl`: 84% (active); for `O=C(OCC(CCl)OC(=O)C(Cl)(Cl)Cl)C(Cl)(Cl)Cl` (stereo not given): -5% (inactive).
